The full ranking holds about 33,000 sequences; the median of “E-score (-0.5 to 0.5)” is about -0.016, and the highest 2% start at about 0.3. Shown is part of a subset that was picked to be rich in the highest values.
Each sequence was assayed against T1, Yer184c (UniProt P39961) (assay: PBM E-score (8-mer binding enrichment) (E-score (-0.5 to 0.5)); higher = stronger / more preferred TF binding). Conditions: protein concentration: 100 nM; construct: GST-full length.
T1 sequence: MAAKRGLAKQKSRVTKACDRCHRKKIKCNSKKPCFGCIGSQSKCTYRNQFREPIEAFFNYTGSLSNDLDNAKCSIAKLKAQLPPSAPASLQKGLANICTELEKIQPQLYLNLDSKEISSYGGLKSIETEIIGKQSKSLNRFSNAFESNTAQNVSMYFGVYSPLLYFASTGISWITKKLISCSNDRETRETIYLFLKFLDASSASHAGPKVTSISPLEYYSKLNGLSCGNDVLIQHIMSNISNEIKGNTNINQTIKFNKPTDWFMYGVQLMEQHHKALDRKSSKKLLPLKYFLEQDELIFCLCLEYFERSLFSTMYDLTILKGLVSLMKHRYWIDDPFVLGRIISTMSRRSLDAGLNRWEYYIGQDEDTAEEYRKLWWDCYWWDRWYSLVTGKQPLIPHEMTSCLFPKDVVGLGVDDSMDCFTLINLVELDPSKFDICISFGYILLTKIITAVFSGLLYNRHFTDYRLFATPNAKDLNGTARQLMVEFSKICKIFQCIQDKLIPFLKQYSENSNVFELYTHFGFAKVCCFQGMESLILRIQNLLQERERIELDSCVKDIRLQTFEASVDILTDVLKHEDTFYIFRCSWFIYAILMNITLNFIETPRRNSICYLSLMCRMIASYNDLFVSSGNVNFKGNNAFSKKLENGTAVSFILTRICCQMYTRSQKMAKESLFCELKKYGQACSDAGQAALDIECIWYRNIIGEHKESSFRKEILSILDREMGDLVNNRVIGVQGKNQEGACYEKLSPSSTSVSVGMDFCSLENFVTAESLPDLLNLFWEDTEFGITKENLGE
In short: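 E-scores (a modified Wilcoxon-Mann-Whitney statistic) were assigned by the Universal PBM Analysis Suite to every ungapped eight-base word pooled with its reverse complement. The input came from universal all-10-mer Agilent arrays made double-stranded by primer extension and probed with GST-tagged yeast transcription factors at about 100-200 nM. Fluorescent anti-GST detected bound protein, and masliner normalised the scans.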

Row | Sequence | PBM E-score
1 | CGCCGGTC | 0.228
2 | ATAATATA | 0.323
3 | GTTTAAAA | 0.162
4 | CGCCGATC | 0.129
5 | CCGGATTC | 0.33
6 | ACGGCTGC | 0.0869
7 | GCCGATAC | 0.13
8 | ACTTCCGG | 0.335
9 | GGAGTTGA | 0.0129
10 | CGTCCCCC | -0.275
11 | AGACTAAG | -0.0179
12 | CCCGGACG | -0.0945
13 | AACGCCGC | 0.116
14 | AGGCCGGC | 0.265
15 | CAGGGCTC | -0.226
16 | TCGGCTCA | 0.2
17 | TGGCCGAA | 0.295
18 | AACGCCAG | 0.0264
19 | CAATTCCA | -0.0791
20 | ATACTCTG | 0.006
21 | TGTCCAAA | 0.143
22 | CCGAAATA | 0.34

Row | Sequence | PBM E-score
23 | AACGAAGT | -0.0531
24 | AAGGCCGG | 0.318
25 | GCCCGAAC | 0.0908
26 | ATAATTAG | 0.203
27 | ACGGCCGT | 0.176
28 | GACCCGGA | 0.212
29 | GGGAAAAA | 0.123
30 | ACCCGCGA | -0.0511
31 | AGATTCAC | -0.157
32 | AATACCCG | 0.104
33 | CGAACCCA | -0.0147
34 | GTGATAAA | 0.179
35 | CTAAATTA | 0.202
36 | ATGACGGA | 0.198
37 | ACCGAAGA | 0.344
38 | CGGGCTAC | 0.00991
39 | CTCGGCAA | 0.319
40 | ACGGCAAG | 0.0759
41 | GATAACAC | 0.0102
42 | GGCATACC | -0.214
43 | CTTCCGGC | 0.343
44 | ATTGCCGG | 0.348

Row | Sequence | PBM E-score
45 | CTTAGTGC | 0.081
46 | ATCAGCCC | -0.386
47 | CAAGCCTC | -0.237
48 | CATAATAA | 0.0808
49 | CCTAAAAA | 0.105
50 | GCCGGAGC | 0.238
51 | CATTCCGA | 0.278
52 | CGGATCCC | 0.171
53 | CCTAATGC | -0.233
54 | AGTTCCGA | 0.313
55 | ACGGCTTA | 0.193
56 | CTTTAATA | 0.245
57 | AAAAATGT | 0.0248
58 | AGTGCCGA | 0.333
59 | CGCGGCCC | 0.0857
60 | GATTCCGA | 0.33
61 | GGCCATAA | -0.102
62 | ATATTGCG | -0.0525
63 | ATATATTG | 0.0957
64 | AACTGCAA | 0.0848
65 | AAACGATC | 0.161
66 | CCGAAAAG | 0.31

Row | Sequence | PBM E-score
67 | GCGGCACA | 0.129
68 | ATGAAGCA | -0.0497
69 | CTTCCGAA | 0.39
70 | GCTGGAAA | 0.133
71 | TGACTACA | -0.022
72 | AAGAGGCC | -0.172
73 | ACCCGGCT | 0.22
74 | AAACCGGA | 0.306
75 | CGGAATGC | 0.249
76 | AATCGGAT | 0.327
77 | TATAATAA | 0.324
78 | TCCTTACA | -0.0191
79 | CACCGGAA | 0.368
80 | AGGAAACA | 0.165
81 | ACGGCTAA | 0.233
82 | TCCGAGGA | 0.196
83 | TCTCAAGA | -0.0209
84 | TGAGCACA | 0.0117
85 | AACGATAA | 0.0408
86 | AATCGGAC | 0.152
87 | GGCCGAGA | 0.348
88 | ATATCCGC | 0.178
